# Measurements published in PMC4336329 (PLoS ONE, 2015).
# In all, about 310,000 compounds went through this assay and about 14,000 (4.5%) showed an effect of 50% or more. Effects have a minus sign here. Many of the other results were omitted from the sample, so strong results are more common in it than they were.
# Target: human ether-à-go-go-related gene (hERG) potassium channel (human, UniProt Q12809)
# Experiment: primary screen, population patch clamp on CHO cells stably expressing hERG; higher = less effect of the substance
# 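Further: peak tail current of the secondary pulse compared with the same well before compound.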
# Chain of human ether-à-go-go-related gene (hERG) potassium channel (Q12809 whole entry, looked up): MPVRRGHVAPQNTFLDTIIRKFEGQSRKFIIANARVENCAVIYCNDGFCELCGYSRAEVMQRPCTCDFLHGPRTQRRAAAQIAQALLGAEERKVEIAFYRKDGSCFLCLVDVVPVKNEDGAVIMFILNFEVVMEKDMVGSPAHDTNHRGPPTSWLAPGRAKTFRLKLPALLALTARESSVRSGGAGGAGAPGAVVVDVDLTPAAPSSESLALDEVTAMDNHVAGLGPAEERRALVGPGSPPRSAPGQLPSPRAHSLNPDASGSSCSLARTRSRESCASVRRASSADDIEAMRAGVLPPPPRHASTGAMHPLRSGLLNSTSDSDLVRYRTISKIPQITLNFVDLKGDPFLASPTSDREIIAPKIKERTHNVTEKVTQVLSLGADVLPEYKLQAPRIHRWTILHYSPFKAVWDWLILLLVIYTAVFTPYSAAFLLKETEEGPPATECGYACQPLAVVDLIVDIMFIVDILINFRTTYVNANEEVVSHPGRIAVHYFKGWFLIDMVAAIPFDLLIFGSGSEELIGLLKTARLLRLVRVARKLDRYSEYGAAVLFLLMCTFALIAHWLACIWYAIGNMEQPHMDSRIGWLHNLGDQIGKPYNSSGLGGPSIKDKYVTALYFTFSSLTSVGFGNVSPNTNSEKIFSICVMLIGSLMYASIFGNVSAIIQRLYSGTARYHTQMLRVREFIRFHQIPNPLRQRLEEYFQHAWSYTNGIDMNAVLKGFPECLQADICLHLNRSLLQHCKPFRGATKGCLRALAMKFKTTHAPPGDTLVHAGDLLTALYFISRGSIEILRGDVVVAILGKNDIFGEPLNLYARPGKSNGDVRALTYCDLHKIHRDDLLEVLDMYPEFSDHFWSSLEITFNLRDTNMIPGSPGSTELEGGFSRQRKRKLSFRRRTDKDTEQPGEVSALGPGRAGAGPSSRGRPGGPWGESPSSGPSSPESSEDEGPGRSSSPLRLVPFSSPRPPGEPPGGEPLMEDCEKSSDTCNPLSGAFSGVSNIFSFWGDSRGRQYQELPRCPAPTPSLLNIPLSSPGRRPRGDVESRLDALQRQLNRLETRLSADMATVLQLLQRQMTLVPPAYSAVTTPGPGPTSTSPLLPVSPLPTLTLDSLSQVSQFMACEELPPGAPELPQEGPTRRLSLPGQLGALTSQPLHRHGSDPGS
row,SMILES,"hERG current change (%, negative = inhibition) at 10uM"
1,CCCCn1c(SCc2c(C)noc2C)nc2cc(S(N)(=O)=O)ccc21,-43.1%
2,Cc1ccc(-c2nnc(SCC(=O)Nc3sc(C)c(C)c3C#N)n2C)cc1,-54.1%
3,Cc1ccc(NC(=O)c2ccc(NCCCN3CCC(C)CC3)c([N+](=O)[O-])c2)c(C)c1,-19.4%
4,O=C(O)C(=O)O.O=[N+]([O-])c1cccc(OCCCN2CCC(Cc3ccccc3)CC2)c1,-78.1%
5,Cc1ccc(S(=O)(=O)N2CCN(C(=O)COC(=O)CCOc3ccccc3)CC2)c(C)c1,1.16%
6,CSc1ccccc1NC(=O)CSc1nnc(CNC(=O)c2ccccc2F)n1C,11.2%
7,O=C(/C=C/c1ccc(Cl)cc1Cl)N1CCN(c2ccc([N+](=O)[O-])c(N3CCOCC3)c2)CC1,-34.5%
8,CSc1cccc(NC(=O)C2CCN(S(=O)(=O)c3cnc[nH]3)CC2)c1,9.39%
9,CCCNC(=O)C1CCN(c2ccc(S(=O)(=O)N3CCOCC3)cc2Cl)CC1,6.36%
10,COc1cccc(N2CCN(CC(=O)NCc3cccs3)CC2)c1,-3.18%
11,Cc1noc(C)c1CSCC(=O)OCC(=O)N1CC(=O)Nc2ccccc21,-72.4%
12,Cc1ccccc1NS(=O)(=O)c1ccc(OCCNS(C)(=O)=O)cc1,-4.01%
13,COc1c(C)cc(C(=O)C2CCCN(Cc3cnc(N4CCOCC4)s3)C2)cc1C (stereo not shown),-8.64%
14,O=C1C2CCCCN2C(=O)N1CCCCN1CCN(c2cccc(Cl)c2)CC1 (stereo not shown),-60.6%
15,Cc1ccc(S(=O)(=O)NCCC(=O)Nc2cc(F)ccc2C)cc1C,2.51%
16,COc1ccc(S(=O)(=O)N2CCC(C(=O)Nc3ccccc3N3CCCCC3)CC2)cc1OC,3.04%
17,CCOc1ccc(C(=O)N2CCCC(c3nc(-c4cccs4)no3)C2)cc1 (stereo not shown),-46.9%
18,O=S(=O)(NC1CCCCC1Sc1ncccn1)c1ccccc1 (stereo not shown),-5.72%
19,CC(C)CNC(=O)[C@H](Cc1ccccc1)NC(=O)c1ccco1,-6.82%
20,Cc1ccc(NC(=S)N(CCCN2CCC(C)CC2)Cc2ccco2)cc1C,-70.3%

row,SMILES,"hERG current change (%, negative = inhibition) at 10uM"
1,Cc1ccccc1CN1CCC(C(=O)Nc2ccc(Oc3cccnc3)cc2)CC1,-48.6%
2,COc1ccc(N2CCN(C(=O)c3ccc(CNS(=O)(=O)c4ccc(C)cc4)cc3)CC2)cc1,13.9%
3,CC1CN(CCc2ccccc2)c2nc3c(c(=O)n(CC(N)=O)c(=O)n3C)n2C1 (stereo not shown),2.53%
4,Cc1ccc(-n2nnnc2SCC(=O)NNC(=O)c2ccco2)cc1C,24.3%
5,Cc1cc(S(=O)(=O)NCC(c2ccc3c(c2)OCO3)N2CCOCC2)ccc1F (stereo not shown),-20.7%
6,Cc1ccc2nc(SCC(=O)Nc3ccc4c(c3)OCCO4)[nH]c2c1,4.73%
7,COc1cc(C)c(CNc2ccc(OC)c(OC)c2)cc1C,7.7%
8,Cc1ccc(CCNC(=O)CNS(=O)(=O)c2ccc3nc(C)sc3c2)cc1,2.53%
9,O=c1oc2c(-c3cccc(F)c3)cc(O)cc2s1,8.45%
10,CCOC(=O)c1c(C)[nH]c(C2=NNC(=NC3CC3)SC2)c1C,-30.1%
11,O=C(CSc1nnc(NC(=O)C2CC2)s1)Nc1ccc(F)cc1,12.5%
12,Cc1ccc2c(c1)c1c3n2CCN(CCC(=O)O)C3CCC1 (stereo not shown),-3.49%
13,Cc1cc(Br)ccc1NC(=O)CNC(=O)CSc1n[nH]c(N)n1,18.5%
14,CCOC(=O)c1cc(CC)sc1NC(=O)CN1CCN(C(=O)c2ccco2)CC1,-67.2%
15,CC1CCCCC1N(C)C1CCN(C(=O)CNC(=O)/C=C/c2cccc(Cl)c2)CC1 (stereo not shown),-73.6%
16,COC(=O)c1ccc(/C=N/N2CCN(Cc3ccccc3Cl)CC2)cc1,5.88%
17,Cc1c(C(O)CN2CCC(C(N)=O)CC2)c2ccccc2n1C (stereo not shown),-3.73%
18,Cc1ccc(OCC(=O)N2CCN(S(=O)(=O)c3ccc(Cl)cc3)CC2)c([N+](=O)[O-])n1,-48.8%
19,COc1ccc(-c2cc(C)no2)cc1S(=O)(=O)N(C)c1ccc(C)cc1,-29.6%
20,Oc1nc(Nc2ccc(Cl)cc2Cl)sc1/C=C1\C=Nc2ccccc21,9.08%

row,SMILES,"hERG current change (%, negative = inhibition) at 10uM"
1,S=C(NCc1ccccc1)N1CCN(C2CCCCC2)CC1,-62.6%
2,CCC(C)CCN1C(N(C)C)=NC[C@@H]1Cc1ccccc1 (stereo partly shown),-22.5%
3,CCN(CC1CCCN(CCc2cccc(F)c2)C1)C(=O)c1ccc(CSC)o1 (stereo not shown),-74.5%
4,COc1cccc(NC(=O)CSc2nnc(Cc3cccn3C)n2-c2ccc(F)cc2)c1,-15.5%
5,CCCOc1ccc(C(C)=O)cc1CSCCC#N,-1.08%
6,Cc1ccc2[nH]c(=O)c(CN(Cc3ccco3)C(=O)CN3CCCC(C)C3)cc2c1 (stereo not shown),-57%
7,COCc1cc(=O)n2[nH]cc(-c3ccccc3)c2n1,9.45%
8,CC(=O)c1ccc(S(=O)(=O)NC2CC(=O)N(c3ccc4c(c3)OCCO4)C2)cc1 (stereo not shown),5.79%
9,O=C(CN1CCN(C(=O)c2c(F)cccc2F)CC1)Nc1ccccc1C(F)(F)F,-20.9%
10,CCC(C)/C(C)=N/NC(=O)CSc1nc2ccccc2[nH]1 (stereo not shown),2.26%
11,COCCCn1c(Cc2csc(Nc3ccc(F)cc3)n2)nnc1SCC(N)=O,-5.91%
12,COC(=O)CCC(C)N1CCC(Oc2ccc(C(=O)N3CCCC3)cc2)CC1 (stereo not shown),-11%
13,O=C(NCCNc1nccc(C(F)(F)F)n1)c1cccc(C(F)(F)F)c1,-8.47%
14,COc1cc2c(cc1OC)C(C1c3cc4c(cc3CCN1C)OCO4)OC2=O (stereo not shown),4.1%
15,O=C(NCc1ccc(Cl)cc1)N1CCN(Cc2ccccc2)CC1,-29.9%
16,Cc1occc1C(=O)N1CCN(Cc2ccccc2)CC1,-1.16%
17,CC(=O)N1c2ccc(S(=O)(=O)N3CCCC3C(=O)NCc3ccc(Cl)cc3)cc2CC1C (stereo not shown),-62.9%
18,Cn1c(NCCCN2CCOCC2)nc2c1c(=O)n(Cc1ccc(Cl)c(Cl)c1)c(=O)n2C,-46%
